Source: PubChem
PostGolgi ctrl: growth inhibition of yeast control strain, primary screen, counter-screen for post-Golgi transport modulator project; efflux-deficient yeast background strain, growth absorbance A615, 16 h; inhibition, % at 10 µM; 98,000 compounds, 5% hits; AID 738, 2007
PostGolgi yeast: phenotypic screen on post-Golgi transport, primary screen; post-Golgi transport phenotypic cell assay; AID 739, 2007; 98,000 compounds, 0.9% hits; inhibition, % at 10 µM;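 further: yeast cells grown in 1536-well plates; yeast grown about 18 h at 30C before absorbance read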
CYP2C19 inh: blockers of cytochrome P450 2C19 activity – biochemical, luminescence, ADME assay, primary screen; inhibition, % at 5 µM; P33261; CYP2C19 Supersomes, luciferin-H EGE luminescence, 30 min; 96,000 compounds, 21% hits; AID 778, 2007;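 active means CYP2C19 inhibition above a set limit at 5 µM in the primary screen, cut at about 50% in these data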
Target sequence (P33261 whole entry, looked up): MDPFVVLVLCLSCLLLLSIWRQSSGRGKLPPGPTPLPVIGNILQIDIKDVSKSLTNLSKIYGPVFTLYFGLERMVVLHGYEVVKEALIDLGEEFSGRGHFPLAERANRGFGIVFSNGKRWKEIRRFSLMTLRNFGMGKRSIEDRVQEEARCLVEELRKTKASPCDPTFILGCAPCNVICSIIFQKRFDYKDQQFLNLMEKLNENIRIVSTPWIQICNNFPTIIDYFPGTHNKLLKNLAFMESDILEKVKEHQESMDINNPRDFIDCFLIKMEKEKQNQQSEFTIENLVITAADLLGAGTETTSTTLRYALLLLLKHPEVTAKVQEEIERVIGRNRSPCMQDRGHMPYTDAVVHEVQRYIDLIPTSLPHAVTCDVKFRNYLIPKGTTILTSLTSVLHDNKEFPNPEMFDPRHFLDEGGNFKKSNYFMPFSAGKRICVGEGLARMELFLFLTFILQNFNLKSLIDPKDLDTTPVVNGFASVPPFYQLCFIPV
CYP2C9 activ: human CYP2C9 activators, primary screen, biochemical, luminescence; 96,000 compounds, 1.4% hits; recombinant CYP2C9, luciferin-H conversion; stronger effect = higher value; factor 1 = untreated enzyme, 0 = blocked; Cytochrome P450 2C9 (Homo sapiens), P11712; activation factor at 5 µM;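 active means activation factor of 2 or more for CYP2C9 at a 5 µM dose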
CYP2C19 activ: human CYP2C19 activators, primary screen, biochemical, luminescence. 96,000 tested, under 10 active. AID 1025, 2008. Cytochrome P450 2C19 (Homo sapiens), P33261. activation factor at 5 µM. recombinant CYP2C19, luciferin-H EGE luminescence; stronger effect = higher value; 0 = fully inhibited enzyme, 1 = untreated enzyme;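 active means activation factor of at least 2 at 5 µM in the primary screen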
CYP2C9 inh: blockers of cytochrome P450 2C9 activity – biochemical, luminescence, ADME assay, primary screen. CYP2C9 Supersomes, luciferin-H conversion. inhibition, % at 5 µM. 96,000 compounds, 20% hits;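 active means blocking of liver enzyme CYP2C9 beyond about 50% at 5 µM, limit read from the data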
Numbers stand for hits; i = inactive; nt = not tested or not shown. Most compounds without a hit are left out; they make up all but 32% or so of the library. Unless noted, no stated cut-off is given here; in the data, active means inhibition above about 30%; inactive means the rest.

SMILES | PostGolgi ctrl | PostGolgi yeast | CYP2C19 inh | CYP2C9 activ | CYP2C19 activ | CYP2C9 inh
Cc1cc(C(=O)N2CCN(c3ccccn3)CC2)no1 | i | i | i | i | i | i
CC(NCc1ccc2c(c1)OCO2)C(=O)NC1CCCc2ccccc21 (stereo not given) | i | i | i | i | i | i
Cn1c(CSCc2ccc(F)cc2)nnc1SCC(=O)N1CCN(c2ccccc2)CC1 | i | i | i | i | i | i
COc1ccc(C(=O)c2c(C(F)(F)F)oc3c2C(=O)c2ccccc2C3=O)cc1OC | i | 37 | 67 | i | i | i
Cc1c(C(=O)OCC2CCCO2)[nH]c2c1C(=O)CC(c1ccc(N(C)C)cc1)C2 (stereo not given) | i | i | i | i | i | 92
Cc1ccc(C(=O)CSc2n[nH]c(-c3ccco3)n2)cc1C | i | i | i | i | i | i
O=c1c(-c2nc3ccccc3s2)cccn1Cc1ccc(Cl)c(Cl)c1 | 36 | i | i | i | i | 74
Cc1nc(SCC(=O)N2CC(C)OC(C)C2)nc(C)c1C (stereo not given) | i | i | i | i | i | i
Cc1ccc(C2=NC(C)(C)NC2=O)cc1 | i | i | 84 | i | i | i
COc1cc(Cl)c(S(=O)(=O)N2CC(C)OC(C)C2)cc1Cl (stereo not given) | i | i | 84 | i | i | i
CCOc1c2ccc(C(=O)NCc3ccccc3OC)cc2nn1CC | i | i | i | i | i | i
CC1(c2ccc(Cl)c(Cl)c2)NC(=S)N2C1NC(=S)N2c1ccccc1 (stereo not given) | i | i | 78 | i | i | i
Cn1c(=O)c2c(n(C)c1=O)=NC1(CCCCC1)ON=2 | i | i | i | i | i | i
Cc1ccc(-c2csc3n[nH]c(=S)n23)cc1 | i | i | i | i | i | i
O=c1[nH]n(CC2COC3(CCCCC3)O2)c(=O)c2ccccc12 (stereo not given) | i | i | 76 | i | i | i
O=c1[nH]c2ccc(Cl)cc2c(-c2ccccc2)c1SC(=S)N1CCCCC1 | i | i | i | i | i | 52
C=CCn1c(SCC(=O)Nc2cc(C)on2)nc2sc(C)c(C)c2c1=O | i | i | i | i | i | i
O=C1c2ccccc2C(=O)N1CCCc1nc2ccccc2c(=O)n1-c1cccnc1 | i | i | i | i | i | 63
Cc1ccc(-c2cc(C(F)F)n3ncc(C(=O)Nc4c(C)nn(Cc5c(Cl)cccc5Cl)c4C)c3n2)cc1 | i | i | i | i | i | 91
O=C(c1ccc(F)cc1)N1CCC(N2CCCCCC2)CC1 | i | i | i | i | i | i
Clc1ccc(C(c2nnnn2C2CCCC2)N2CCN(Cc3ccncc3)CC2)cc1 (stereo not given) | i | i | 98 | i | i | 90
C=C(Cl)COc1cc(C)cc2oc(=O)cc(CC)c12 | i | i | i | i | i | 52
O=C(c1cccnc1)N1CCN(C(=O)c2ccccc2F)CC1 | i | i | 51 | i | i | 65
COc1ccc(OC)c(C2CC(=O)N3CN(c4cccc(Cl)c4C)CSC3=C2C#N)c1 (stereo not given) | nt | nt | i | i | i | 96.8
COc1cc(Cl)c(S(=O)(=O)N2CCOCC2)cc1Cl | i | i | i | 2.7 | i | i
SMILES | PostGolgi ctrl | PostGolgi yeast | CYP2C19 inh | CYP2C9 activ | CYP2C19 activ | CYP2C9 inh
Nc1nc(N)nc(-c2ccccn2)n1 | i | i | i | i | i | i
CCOC(=O)N1CCN(S(=O)(=O)c2ccc(Br)s2)CC1 | i | i | 88 | i | i | 81
CCc1ccccc1NC(=O)c1cc2sccc2n1C | i | i | i | i | i | i
CSCC[C@H](NC(=O)OC(C)(C)C)c1nnc(SCC(=O)Nc2ccc(C)cc2C)o1 | i | i | i | i | i | i
CCN(Cc1ccncc1)S(=O)(=O)c1ccc(C(C)=O)cc1 | i | i | 91 | i | i | 87
CCC(NC(=O)Cn1cnc2c(=O)n(C)c(=O)n(C)c21)c1ccccc1 (stereo not given) | i | i | nt | nt | nt | nt
CCOC(=O)c1cc(C(=O)Nc2cccc(C)c2)nn1C | i | i | i | i | i | i
CCOC(=O)c1sc(NC(=O)c2cc(-c3ccccc3C)nc3ccccc23)c(C#N)c1C | i | i | i | i | i | 55
O=C(NC1CCCCC1)N(Cc1ccc(F)cc1)Cc1nc2ccccc2c(=O)[nH]1 | i | i | i | i | i | i
CC1(C)CC(=O)C(CCC(=O)c2ccccc2)C(C)(C)N1 (stereo not given) | i | i | i | i | i | i
Cn1c(C(=O)OC(C(=O)NC2CCCCC2)c2cccnc2)cc2sccc21 (stereo not given) | i | i | 96 | i | i | 74
COC(=O)c1cc(F)c(-n2cncn2)c(F)c1 | i | i | 70 | i | i | i
CCOC(=O)c1c2n(c3c(NCc4ccccc4)ncnc13)CCCC2 | i | i | i | i | i | 77
CC(=O)c1ccc(N2CCN(C(=O)C3CCN(S(=O)(=O)Cc4ccccc4)CC3)CC2)cc1 | i | i | i | i | i | 67
O=C(c1ccc(NC2=NC3CS(=O)(=O)CC3S2)cc1)N1CCN(Cc2ccccc2)CC1 (stereo not given) | i | i | i | i | i | i
CCCC1C(c2ccc(OC)cc2)C(C#N)(C#N)C2(C#N)CC1(N)NC2=O (stereo not given) | i | i | i | i | i | i
CCOC(=O)Cc1nnc2c(Nc3ccc(Cl)cc3)nc3nonc3n12 | i | i | i | i | i | i
O=C(CCN1CCCCC1)Nc1ccc(Br)cc1 | i | i | nt | nt | nt | nt
COC(=O)c1ccccc1NC(=O)c1ccc(-c2cccc(Cl)c2)o1 | i | i | i | i | i | i
FC(F)(F)c1nc2ccccc2nc1N/N=C\c1ccccc1 | i | i | i | i | i | i
O=C(NCCN1C(=O)C2C3C=CC(C3)C2C1=O)NCc1ccccc1 (stereo not given) | i | i | i | i | i | i
Cc1cc(C)n(-c2nc(NC(C)(C)C)nc(NC(C)(C)C)n2)n1 | 41 | i | i | i | i | i
COc1ccc(S(=O)(=O)n2oc(=O)cc2-c2ccccc2)cc1OC | i | i | 96.7 | i | i | i
CCCSc1nc(C)c(-c2csc(C(C#N)=C3CCCC3)n2)cc1C#N | i | i | i | i | i | i
CCOC(=O)C1=C(C(C)=O)C(c2cccnc2)C(C#N)=C(N)O1 (stereo not given) | i | i | i | i | i | i
Cc1ccc(NC(=O)CN(C)C(=O)CCCN2C(=O)c3ccccc3C2=O)cc1 | i | i | i | i | i | i
Cn1c(C(=O)N2CCN(Cc3ccc4c(c3)OCO4)CC2)cc2sccc21 | i | i | 70.0 | i | i | i
Cc1cc(Cl)c(S(=O)(=O)N2CCSCC2)cc1OCC(N)=O | i | i | i | 3 | i | i
